Source: PubChem BioAssay (Tox21)
Records with an inconclusive call do not appear. Calls of active or inactive are those of the source. Unless noted, calls come from the whole dose curve; as a rule, active = well fitted curve in the direction sought with a large enough effect in the repeat runs; inconclusive = weak or mixed curves; inactive = flat fitted curve, though single readings scatter.

Legend:
[1] = qHTS assay to test for compound auto fluorescence at 535 nm (green) in HEK293 cells (AID 720680)
[2] = qHTS assay to test for compound auto fluorescence at 460 nm (blue) in HEK293 cell free culture (AID 720681)
Procedure, shortened: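 Compounds were added to cell-free DMEM with 10% FBS and fluorescence read directly. The blue channel used 405 nm excitation and 460 nm emission, with triamterene as the reference fluorophore.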

[3] = qHTS assay to test for compound auto fluorescence at 535 nm (green) in HEK293 cell free culture (AID 720682)
Procedure, shortened: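 Each library compound, or DMSO control, is added by pintool to medium alone, comprising DMEM and 10% FBS. Emission at 535 nm following 485 nm excitation is quantified against fluorescein.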

[4] = qHTS assay to test for compound auto fluorescence at 590 nm (red) in HEK293 cell free culture (AID 720683)
Procedure, shortened: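 Cell-free wells of DMEM with 10% FBS received compound, and intrinsic fluorescence was read at excitation/emission 540/590 nm. Values expressed as equivalence to Rose Bengal sodium.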

[5] = qHTS assay to test for compound auto fluorescence at 590 nm (red) in HepG2 cell free culture (AID 720684)
Procedure, shortened: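 Auto fluorescence equivalency versus Rose Bengal sodium, red channel Ex/Em 540/590 nm; compounds in cell-free MEM/10% FBS; DMSO vehicle control.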

[6] = qHTS assay to test for compound auto fluorescence at 460 nm (blue) in HepG2 cell free culture (AID 720685)
Procedure, shortened: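 Cell-free plates of MEM plus 10% FBS received 23 nL compound or DMSO vehicle; blue-channel (405/460 nm) intensity scored against triamterene as reference fluorophore.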

[7] = qHTS assay to test for compound auto fluorescence at 535 nm (green) in HepG2 cell free culture (AID 720686)
[8] = qHTS assay to test for compound auto fluorescence at 460 nm (blue) in HepG2 cells (AID 720687)
Procedure, shortened: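 HepG2 cells in MEM with 10% FBS, attached overnight at 37 C, were exposed to compound or DMSO for 1 hr at 37 C, 5% CO2. Blue fluorescence was read at 405/460 nm, with triamterene as reference fluorophore.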

[9] = molecular target: Glucocorticoid receptor (Homo sapiens) (UniProt P04150); assay: qHTS assay to identify small molecule agonists of the glucocorticoid receptor (GR) signaling pathway (AID 720691; active = well fitted activation curve with a large enough effect in the signal ratio in the repeat runs, not every such curve was filed as active; the % refers to the signal ratio)
Procedure, shortened: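 HeLa GR-bla reporter line; cells pre-incubated 4 h, compound in DMSO 18 h at 37 C; LiveBLAzer B/G FRET substrate 2 h RT; fluorescence intensity read-out.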

[10] = molecular target: Glucocorticoid receptor (Homo sapiens) (UniProt P04150); assay: qHTS assay to identify small molecule antagonists of the glucocorticoid receptor (GR) signaling pathway (AID 720692; active = well fitted inhibition curve with a large enough effect in the signal ratio in the repeat runs, not every such curve was filed as active; the % refers to the signal ratio)
Procedure, shortened: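 Read-out: beta-lactamase FRET substrate fluorescence, 2 h at room temperature, in HeLa cells stably carrying a GRE-driven bla reporter. Compounds were co-incubated with 5 nM dexamethasone agonist (final) for 18 h at 37 C.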
% is set by controls: 0 for no effect and ±100 for the full control effect.

Sequence of Glucocorticoid receptor (Homo sapiens) (P04150 whole entry, looked up): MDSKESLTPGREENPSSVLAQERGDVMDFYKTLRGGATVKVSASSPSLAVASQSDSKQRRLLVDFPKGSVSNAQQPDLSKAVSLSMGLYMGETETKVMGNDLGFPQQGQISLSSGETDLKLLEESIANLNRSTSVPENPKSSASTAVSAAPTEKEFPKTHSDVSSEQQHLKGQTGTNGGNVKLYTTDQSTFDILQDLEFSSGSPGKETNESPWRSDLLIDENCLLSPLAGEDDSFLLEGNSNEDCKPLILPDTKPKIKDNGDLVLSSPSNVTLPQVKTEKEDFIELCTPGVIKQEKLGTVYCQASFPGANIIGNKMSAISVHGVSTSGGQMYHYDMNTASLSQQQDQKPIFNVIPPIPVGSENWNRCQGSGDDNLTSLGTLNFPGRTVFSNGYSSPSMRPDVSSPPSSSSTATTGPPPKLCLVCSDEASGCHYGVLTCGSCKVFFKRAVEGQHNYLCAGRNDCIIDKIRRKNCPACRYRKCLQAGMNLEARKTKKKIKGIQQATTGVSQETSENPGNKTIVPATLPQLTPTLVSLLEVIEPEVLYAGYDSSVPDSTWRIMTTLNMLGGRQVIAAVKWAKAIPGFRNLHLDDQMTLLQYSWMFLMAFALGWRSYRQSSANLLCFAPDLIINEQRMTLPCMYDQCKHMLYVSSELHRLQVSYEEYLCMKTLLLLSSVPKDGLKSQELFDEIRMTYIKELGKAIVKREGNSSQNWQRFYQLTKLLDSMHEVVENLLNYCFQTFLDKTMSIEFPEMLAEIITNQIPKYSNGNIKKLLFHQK

O=C(O)c1c(Cl)ccc(Cl)c1Cl
inactive: outcome [1] | outcome [2] | outcome [3] | outcome [4] | outcome [5] | outcome [6] | outcome [7] | outcome [8] | Potency [9] | outcome [10]

CC(=O)c1ccc(OCC(=O)N2CCCCC2)cc1
inactive: outcome [1] | outcome [2] | outcome [3] | outcome [4] | outcome [5] | outcome [6] | outcome [7] | outcome [8] | Potency [9] | outcome [10]

FC(F)(F)c1ccc(Cl)cc1Cl
inactive: outcome [1] | outcome [2] | outcome [3] | outcome [4] | outcome [5] | outcome [6] | outcome [7] | outcome [8] | Potency [9] | outcome [10]

CC(Cl)COP(=O)(OCC(C)Cl)OCC(C)Cl (stereo not given)
inactive: outcome [1] | outcome [2] | outcome [3] | outcome [4] | outcome [5] | outcome [6] | outcome [7] | outcome [8] | Potency [9] | outcome [10]

Cc1nc(C)nc(N2C[C@@H](C)N(c3ccnc([C@@H](C)O)n3)[C@@H](C)C2)n1
inactive: outcome [1] | outcome [2] | outcome [3] | outcome [4] | outcome [5] | outcome [6] | outcome [7] | outcome [8] | Potency [9] | outcome [10]

CC(C)(C)NCCO
inactive: outcome [1] | outcome [2] | outcome [3] | outcome [4] | outcome [5] | outcome [6] | outcome [7] | outcome [8] | Potency [9] | outcome [10]

CCCOC(=O)CCCCC(=O)OCCC
inactive: outcome [1] | outcome [2] | outcome [3] | outcome [4] | outcome [5] | outcome [6] | outcome [7] | outcome [8] | Potency [9] | outcome [10]

CCCCCCCCCCCCC
inactive: outcome [1] | outcome [2] | outcome [3] | outcome [4] | outcome [5] | outcome [6] | outcome [7] | outcome [8] | Potency [9] | outcome [10]

O=[Si]=O
inactive: outcome [1] | outcome [2] | outcome [3] | outcome [4] | outcome [5] | outcome [6] | outcome [7] | outcome [8] | Potency [9] | outcome [10]

NS(=O)(=O)c1cc2c(cc1Cl)NC(CC1CCCC1)NS2(=O)=O (stereo not given)
inactive: fluorescence, % of fluorescein [1] 0.0502% [at 18.6 µM] | fluorescence, % of fluorescent control [2] -0.0459% [at 18.6 µM] | activity change [3] 0.104% [at 18.6 µM] | fluorescence, % of fluorescent control [4] -0.0938% [at 18.6 µM] | fluorescence, % of Rose Bengal [5] 0.409% [at 18.6 µM] | fluorescence, % of fluorescent control [6] -0.0354% [at 18.6 µM] | fluorescence, % of fluorescein control [7] -0.0012% [at 18.6 µM] | fluorescence, % of fluorescent control [8] 0.11% [at 18.6 µM] | Potency [9] | outcome [10]

CCN1CN(CC)CN(CC)C1
inactive: outcome [1] | outcome [2] | outcome [3] | outcome [4] | outcome [5] | outcome [6] | outcome [7] | outcome [8] | Potency [9] | outcome [10]

CCCCC(=O)N(C)C
inactive: outcome [1] | outcome [2] | outcome [3] | outcome [4] | outcome [5] | outcome [6] | outcome [7] | outcome [8] | Potency [9] | outcome [10]

CCCCCC1Nc2cc(C(F)(F)F)c(S(N)(=O)=O)cc2S(=O)(=O)N1 (stereo not given)
inactive: outcome [1] | outcome [2] | outcome [3] | outcome [4] | outcome [5] | outcome [6] | outcome [7] | outcome [8] | Potency [9] | outcome [10]

CNC(=O)C(c1ccccc1)c1ccccc1
inactive: outcome [1] | outcome [2] | outcome [3] | outcome [4] | outcome [5] | outcome [6] | outcome [7] | outcome [8] | Potency [9] | outcome [10]

CCC(CO)CO
inactive: outcome [1] | outcome [2] | outcome [3] | outcome [4] | outcome [5] | outcome [6] | outcome [7] | outcome [8] | Potency [9] | outcome [10]

C=C(C)C(=O)OC1CC(C)CC(C)(C)C1 (stereo not given)
inactive: outcome [1] | outcome [2] | outcome [3] | outcome [4] | outcome [5] | outcome [6] | outcome [7] | outcome [8] | Potency [9] | outcome [10]

C=C[C@@H](C)CCC=C(C)C
inactive: outcome [1] | outcome [2] | outcome [3] | outcome [4] | outcome [5] | outcome [6] | outcome [7] | outcome [8] | Potency [9] | outcome [10]

O=c1[nH]c(=O)c2[nH]c(=O)[nH]c2[nH]1
inactive: outcome [1] | outcome [2] | outcome [3] | outcome [4] | outcome [5] | outcome [6] | outcome [7] | outcome [8] | Potency [9] | outcome [10]

CCCCCCCCCCC
inactive: outcome [1] | outcome [2] | outcome [3] | outcome [4] | outcome [5] | outcome [6] | outcome [7] | outcome [8] | Potency [9] | outcome [10]

Cc1cccc(Nc2ccncc2S(=O)(=O)NC(=O)NC(C)C)c1
inactive: fluorescence, % of fluorescein [1] -0.12% [at 18.6 µM] | fluorescence, % of fluorescent control [2] -0.219% [at 18.6 µM] | activity change [3] -0.379% [at 18.6 µM] | fluorescence, % of fluorescent control [4] 0.257% [at 18.6 µM] | fluorescence, % of Rose Bengal [5] -0.0539% [at 18.6 µM] | fluorescence, % of fluorescent control [6] -0.124% [at 18.6 µM] | fluorescence, % of fluorescein control [7] 0.0067% [at 18.6 µM] | fluorescence, % of fluorescent control [8] -0.0073% [at 18.6 µM] | Potency [9] | outcome [10]

Nc1ccnc(=O)[nH]1
inactive: outcome [1] | outcome [2] | outcome [3] | outcome [4] | outcome [5] | outcome [6] | outcome [7] | outcome [8] | Potency [9] | outcome [10]
